# Test results as given in PubChem BioAssay (NCI).
# Compounds without any hit were thinned out: in the full panel of roughly 83,000, 20% have a hit.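 For each line, cells grew in 96-well plates with the test compound present at a single concentration for 48 hours.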 A number with no mark means an inactive call. Calls of active or inactive are those of the source. How the source made its calls: active means growth percent below 10; inactive means the rest.
# Columns and labels:
# Assay in all cases: NCI-60 one-dose screen, 48 h (100 = growth as untreated, 0 = no growth, -100 = all killed)
# [1] = tested on: DU-145 prostate; settings: 10 µM unless noted
# [2] = tested on: MALME-3M melanoma; settings: 10 µM unless noted
# [3] = tested on: MDA-MB-231 breast; settings: 10 µM unless noted
# [4] = tested on: RXF 393 renal; settings: 10 µM unless noted
# [5] = tested on: SF-268 CNS; settings: 10 µM unless noted
# [6] = tested on: SF-295 CNS; settings: 10 µM unless noted
# [7] = tested on: SF-539 CNS; settings: 10 µM unless noted
# [8] = tested on: UACC-257 melanoma; settings: 10 µM
# [9] = tested on: M14 melanoma; settings: 10 µM unless noted
# [10] = tested on: HCT-15 colon; settings: 10 µM unless noted
# [11] = tested on: HT29 colon; settings: 10 µM unless noted
# [12] = tested on: SNB-75 CNS; settings: 10 µM unless noted
# [13] = tested on: SNB-19 CNS; settings: 10 µM unless noted
# [14] = tested on: U251 CNS; settings: 10 µM unless noted
# [15] = tested on: PC-3 prostate; settings: 10 µM unless noted
# [16] = tested on: SK-MEL-5 melanoma; settings: 10 µM unless noted
# [17] = tested on: UACC-62 melanoma; settings: 10 µM unless noted
# [18] = tested on: LOX IMVI melanoma; settings: 10 µM unless noted
# [19] = tested on: SK-MEL-28 melanoma; settings: 10 µM unless noted
# [20] = tested on: K-562 leukemia; settings: 10 µM unless noted
Compound,growth [1],growth [2],growth [3],growth [4],growth [5],growth [6],growth [7],growth [8],growth [9],growth [10],growth [11],growth [12],growth [13],growth [14],growth [15],growth [16],growth [17],growth [18],growth [19],growth [20]
O=C(O)c1cccc([N+](=O)[O-])c1/C=C/c1ccccc1,105%,90.4%,109%,103%,97.7%,95.4%,107%,117%,101%,102%,100%,86.9%,101%,97.4%,124%,103%,107%,96%,105%,
COC(=O)C(CC(=O)c1ccc(-c2ccccc2)cc1)c1ccccc1 (stereo unspecified),72.7%,,66.3%,56.5%,88.7%,58.6%,34.7%,66.7%,42.6%,31.3%,6.34% (active),72.5%,75.5%,71.1%,64.4%,45.5%,51.3%,44.9%,70.9%,20.6%
c1ccc2nc(-c3ccc4ccccc4n3)ccc2c1,106%,83.5%,,117%,95.9%,93.5%,88.3%,106%,90.2%,104%,105%,,105%,95.8%,84.5%,88.9%,97%,92.2%,106%,93.3%
CNC(C)=O,99.5%,86.1%,,105%,98.4%,93.7%,89.8%,102%,108%,105%,94.8%,104%,104%,93.4%,96.6%,102%,105%,95%,101%,90.3%
Clc1ccc([I+]c2ccc(Cl)cc2Cl)c(Cl)c1,4.04% (active),50.2%,38.3%,-15.1% (active),26.5%,97.4%,16.8%,66.4%,88.8%,30.2%,-26.8% (active),34%,87.8%,6.72% (active),9.9% (active),104%,12.3%,10.5%,87.3%,
CCN(Cc1ccccc1)c1ccc(SC#N)cc1,98.3%,88%,,47.6%,83.8%,95.3%,82.2%,107%,89.2%,64.8%,70.5%,83.1%,90.7%,81.5%,30.5%,93.8%,90.4%,49.2%,86.7%,41%
CCC(=O)Oc1cc(/C=C/C(=O)O[C@H]2C[C@H]3CN4CCc5c([nH]c6cc(OC)ccc56)[C@@H]4C[C@@H]3[C@@H](C(=O)OC)[C@@H]2OC)ccc1OC,82.9%,,49.7%,57.9%,74.8%,106%,84.6%,74.9%,82.5%,59.8%,-1.66% (active),36.7%,87.2%,61.1%,65.1%,82.9%,82.9%,79.5%,88.8%,39.7%
Cc1ccc(C2=NN(c3ccc(S(N)(=O)=O)cc3)C(c3cn(-c4ccccc4)nc3-c3ccccc3)C2)cc1 (stereo unspecified),65.7%,,82.7%,95.8%,42.7%,104%,112%,98.8%,96.1%,74.3%,46.3%,81.6%,87%,77.4%,32.3%,100%,83.5%,91.2%,116%,21.9%
COc1ccc(/C=C/C(=O)c2cccc(B(O)O)c2)cc1O,-10% (active),,48.2%,41.5%,47.8%,87.4%,0.0331% (active),75%,70.6%,12%,69.5%,9.35% (active),59.5%,44.2%,59.9%,81.7%,33.7%,13.8%,79.2%,8.39% (active)
CCN(CC)c1cc(/C=C/c2ccc(OC)c(OC)c2)nc2cc(F)c(F)cc12,71.8%,4.61% (active),8.74% (active),-58.7% (active),7.33% (active),-66% (active),4.7% (active),87.7%,74.6%,80.1%,103%,-68.5% (active),-33.1% (active),-62.3% (active),65.6%,93.3%,10.4%,25.9%,98.2%,
CC(=O)Nc1ccc(S(=O)(=O)NC(CCC(=O)Nc2ccc(Cl)cc2)C(=O)O)cc1 (stereo unspecified),102%,,95%,108%,102%,98.8%,99.2%,98%,99.2%,98.9%,106%,69.2%,100%,90.6%,97.5%,97.7%,67.5%,81.1%,94.4%,77.4%
COc1cc(C2C=C(C)N=C3SC(C)=NN32)cc(OC)c1OC (stereo unspecified),108%,,111%,114%,105%,111%,114%,106%,102%,95.8%,102%,82.5%,100%,100%,95.3%,101%,107%,96.3%,119%,107%
Nc1c(C(=O)Nc2ccccc2)sc2nc3c(cc12)CN(Cc1ccccc1)CC3,58.9%,,42.6%,49.9%,48.8%,66.4%,12.6%,74%,82.2%,73.3%,78.8%,-46.2% (active),76.1%,75%,67.3%,85.6%,70.6%,67%,60.3%,61.1%
CC(=O)OCC1OC(OCC2OC(OC(C)=O)C(OC(C)=O)C(OC(C)=O)C2OC(C)=O)C(OC(C)=O)C(OC(C)=O)C1OC(C)=O (stereo unspecified),110%,108%,,71%,105%,99.3%,108%,95.8%,107%,96.7%,103%,92.8%,100%,92%,93.5%,94.2%,92.2%,95.7%,104%,106%
O=S(=O)(NCCCNc1nccc(-c2c(-c3ccc(O)cc3)nc3sccn23)n1)c1ccc(F)cc1,10.6%,,7.09% (active),-12.7% (active),17.8%,-34.9% (active),0.696% (active),4.9% (active),-26.2% (active),10% (active),7.73% (active),17.8%,35.1%,11.1%,19.3%,-85.1% (active),-1.06% (active),,-6.84% (active),7.51% (active)
CC1=NN2C(=NC3=C(CCC/C3=C\c3ccc(Cl)cc3)C2c2ccc(Cl)cc2)S1 (stereo unspecified),101%,,109%,106%,98.6%,102%,102%,106%,92.3%,89.3%,48.1%,100%,84.3%,85.9%,95.3%,96.6%,83%,60.6%,99.3%,100%
CC(=O)Nc1ccc(S(=O)(=O)N2C(=O)CCC2C(=O)Nc2ccc(Br)cc2)cc1 (stereo unspecified),44.2%,,34.4%,57.4%,47.6%,13.1%,42.1%,30.4%,36.9%,7.48% (active),21.4%,59%,46.1%,22.2%,17%,17.6%,15.3%,6.05% (active),50.2%,0.475% (active)
Cc1ccc(S(=O)(=O)OC2COCOC2C(OS(=O)(=O)c2ccc(C)cc2)C2OCOCC2OS(=O)(=O)c2ccc(C)cc2)cc1 (stereo unspecified),111%,98.1%,,114%,106%,104%,98.9%,97.2%,112%,107%,98.7%,115%,108%,102%,97.6%,99.9%,98.3%,103%,118%,100%
CC(=O)C1CCC(C)=CC1=O (stereo unspecified),114%,93.4%,104%,113%,99.1%,101%,99.6%,92.8%,97.5%,99.4%,103%,81.5%,101%,97.4%,96.3%,108%,101%,94%,103%,
CN=S(=O)(NC(=O)c1ccc(Cl)cc1Cl)c1ccc(Br)s1 (stereo unspecified),111%,,104%,103%,109%,101%,97%,92.5%,106%,99.9%,112%,73.4%,103%,89.3%,,95.3%,99.9%,105%,102%,104%
Cc1cc(C)c(NC(=O)c2sc3nc4c(cc3c2N)CN(Cc2ccccc2)CC4)c(C)c1,27.6%,,44%,26.1%,36.5%,21.9%,8.37% (active),48%,40.2%,21.7%,7.19% (active),7.64% (active),42.9%,32.9%,22%,26.1%,24.5%,38.7%,57.1%,9.63% (active)
CCC(c1ccc(OC)cc1)C(CC)c1ccc(OCC[N+](C)(C)C)cc1 (stereo unspecified),91.9%,58%,,99.6%,40.8%,78.6%,41.9%,,64%,91.5%,28.4%,40%,19.3%,18.9%,45.3%,15.4%,30.3%,42.9%,45.1%,24.7%
CCC(c1ccc(OC)cc1)C(CC)c1ccc(O)c(CN2CCCC2)c1 (stereo unspecified),43.3%,-56.1% (active),,-31.1% (active),21.2%,-51.2% (active),-18.9% (active),,-47.4% (active),1.62% (active),4.26% (active),71.5%,40.6%,7.11% (active),24.4%,-91.8% (active),-74.1% (active),-79.1% (active),-50.9% (active),-32.1% (active)
Clc1nc2ccccc2nc1CI,109%,49.5%,,94.9%,113%,95.8%,97.8%,119%,55.3%,74.9%,117%,89.2%,103%,113%,89.6%,83%,100%,8.23% (active),103%,21.3%
